The supplement of paper PMC10849652
Targets with a hit are over-represented here; the source holds about 8,800 in all. About 0.5% of all pairs of compound and target were hits. Unmarked numbers belong to inactive results.

Experiments:
Assay in all cases: log2 fold change, soluble protein after heating vs DMSO (PISA); higher = thermal stabilisation; K562 lysate, 10 uM; active = over 0.2 and 3.5 SD of the protein, either way, in both replicates (recomputed)
lapatinib = compound: CS(=O)(=O)CCNCc1ccc(-c2ccc3ncnc(Nc4ccc(OCc5cccc(F)c5)c(Cl)c4)c3c2)o1 [lapatinib]
How it was run: (§1)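 Dounce homogenisation of K562 pellets in PBS pH 7.4 with 1 mM MgCl2 produced a crude extract, used at 1 mg/mL protein. Exposure to 10 μM compound lasted 30 min, and aliquots were then heated for 3 min across 48°C-58°C, pooled and brought to 0.5% NP-40 at 4°C. The supernatant after 21,000xg for 90 min was quantified by TMTpro 16plex LC-MS/MS with channel sums equalised. Duplicate values are given as log-two fold change in thermal stability relative to solvent controls.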

pictilisib = compound: CS(=O)(=O)N1CCN(Cc2cc3nc(-c4cccc5[nH]ncc45)nc(N4CCOCC4)c3s2)CC1 [pictilisib]
How it was run: as §1

crizotinib = compound: C[C@@H](Oc1cc(-c2cnn(C3CCNCC3)c2)cnc1N)c1c(Cl)ccc(F)c1Cl [crizotinib]
How it was run: as §1

[1] = compound: C[C@H](C1=CC=C(C=C1)C(=O)NC2=C3C=CNC3=NC=C2)N
How it was run: as §1

duvelisib = compound: C[C@H](Nc1ncnc2nc[nH]c12)c1cc2cccc(Cl)c2c(=O)n1-c1ccccc1 [duvelisib]
How it was run: as §1

gandotinib = compound: Cc1cc(Nc2cc(CN3CCOCC3)c3nc(C)c(Cc4ccc(Cl)cc4F)n3n2)n[nH]1 [gandotinib]
How it was run: as §1

tozasertib = compound: Cc1cc(Nc2cc(N3CCN(C)CC3)nc(Sc3ccc(NC(=O)C4CC4)cc3)n2)n[nH]1 [tozasertib]
How it was run: as §1

doramapimod = compound: Cc1ccc(-n2nc(C(C)(C)C)cc2NC(=O)Nc2ccc(OCCN3CCOCC3)c3ccccc23)cc1 [doramapimod]
How it was run: as §1

bafetinib = compound: Cc1ccc(NC(=O)c2ccc(CN3CC[C@H](N(C)C)C3)c(C(F)(F)F)c2)cc1Nc1nccc(-c2cncnc2)n1 [bafetinib]
How it was run: as §1

[2] = compound: Cc1cccc(CC(=O)N2CCc3c2ccc(-c2cn(C)c4ncnc(N)c24)c3F)n1
How it was run: as §1

Chain of UniProt Q9Y6M1 (Q9Y6M1 whole entry, looked up): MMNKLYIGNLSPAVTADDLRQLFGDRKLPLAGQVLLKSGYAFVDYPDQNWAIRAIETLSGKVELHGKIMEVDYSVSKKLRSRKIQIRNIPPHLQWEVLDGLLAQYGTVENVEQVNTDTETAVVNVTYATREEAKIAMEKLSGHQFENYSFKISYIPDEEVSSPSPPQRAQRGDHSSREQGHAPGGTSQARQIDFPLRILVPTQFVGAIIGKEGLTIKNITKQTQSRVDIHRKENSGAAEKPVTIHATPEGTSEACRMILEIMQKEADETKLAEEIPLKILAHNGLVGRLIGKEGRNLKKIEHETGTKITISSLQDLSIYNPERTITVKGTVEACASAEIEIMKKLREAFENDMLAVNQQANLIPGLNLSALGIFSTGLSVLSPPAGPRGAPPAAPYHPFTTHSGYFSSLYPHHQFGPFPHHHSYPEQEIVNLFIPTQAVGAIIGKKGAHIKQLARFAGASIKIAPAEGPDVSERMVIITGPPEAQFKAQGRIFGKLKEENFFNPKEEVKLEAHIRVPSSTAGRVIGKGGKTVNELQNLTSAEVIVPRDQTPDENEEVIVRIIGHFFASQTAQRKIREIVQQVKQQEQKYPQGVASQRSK
Chain of UniProt Q8TDG4 (Q8TDG4 whole entry, looked up): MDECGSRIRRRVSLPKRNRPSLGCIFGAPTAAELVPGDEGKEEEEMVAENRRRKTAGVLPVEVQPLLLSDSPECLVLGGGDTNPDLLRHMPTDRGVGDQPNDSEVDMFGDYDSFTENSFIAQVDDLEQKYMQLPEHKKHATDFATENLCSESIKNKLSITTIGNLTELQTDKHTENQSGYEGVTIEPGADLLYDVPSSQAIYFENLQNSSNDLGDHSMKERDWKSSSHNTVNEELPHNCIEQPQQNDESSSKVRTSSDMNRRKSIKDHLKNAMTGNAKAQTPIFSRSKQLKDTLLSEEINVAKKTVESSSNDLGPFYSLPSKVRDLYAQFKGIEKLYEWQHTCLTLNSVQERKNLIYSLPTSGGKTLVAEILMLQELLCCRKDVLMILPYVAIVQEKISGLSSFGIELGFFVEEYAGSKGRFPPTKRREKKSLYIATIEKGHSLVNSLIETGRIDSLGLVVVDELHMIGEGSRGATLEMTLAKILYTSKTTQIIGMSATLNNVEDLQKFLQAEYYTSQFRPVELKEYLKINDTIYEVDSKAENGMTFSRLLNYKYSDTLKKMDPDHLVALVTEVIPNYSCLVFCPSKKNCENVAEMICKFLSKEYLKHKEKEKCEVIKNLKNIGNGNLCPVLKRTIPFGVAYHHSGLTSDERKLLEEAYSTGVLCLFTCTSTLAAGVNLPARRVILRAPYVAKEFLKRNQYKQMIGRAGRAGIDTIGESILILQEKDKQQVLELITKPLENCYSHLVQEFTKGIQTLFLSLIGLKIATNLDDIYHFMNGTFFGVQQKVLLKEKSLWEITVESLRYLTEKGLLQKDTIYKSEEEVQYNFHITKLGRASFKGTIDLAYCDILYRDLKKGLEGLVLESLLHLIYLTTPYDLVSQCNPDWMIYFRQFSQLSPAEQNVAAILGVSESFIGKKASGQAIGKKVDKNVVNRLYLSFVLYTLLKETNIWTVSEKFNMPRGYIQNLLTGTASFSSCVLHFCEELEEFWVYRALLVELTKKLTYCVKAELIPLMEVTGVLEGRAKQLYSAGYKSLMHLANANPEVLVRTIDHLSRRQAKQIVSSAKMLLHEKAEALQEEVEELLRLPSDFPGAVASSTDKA
Chain of UniProt Q9NPR9 (Q9NPR9 whole entry, looked up): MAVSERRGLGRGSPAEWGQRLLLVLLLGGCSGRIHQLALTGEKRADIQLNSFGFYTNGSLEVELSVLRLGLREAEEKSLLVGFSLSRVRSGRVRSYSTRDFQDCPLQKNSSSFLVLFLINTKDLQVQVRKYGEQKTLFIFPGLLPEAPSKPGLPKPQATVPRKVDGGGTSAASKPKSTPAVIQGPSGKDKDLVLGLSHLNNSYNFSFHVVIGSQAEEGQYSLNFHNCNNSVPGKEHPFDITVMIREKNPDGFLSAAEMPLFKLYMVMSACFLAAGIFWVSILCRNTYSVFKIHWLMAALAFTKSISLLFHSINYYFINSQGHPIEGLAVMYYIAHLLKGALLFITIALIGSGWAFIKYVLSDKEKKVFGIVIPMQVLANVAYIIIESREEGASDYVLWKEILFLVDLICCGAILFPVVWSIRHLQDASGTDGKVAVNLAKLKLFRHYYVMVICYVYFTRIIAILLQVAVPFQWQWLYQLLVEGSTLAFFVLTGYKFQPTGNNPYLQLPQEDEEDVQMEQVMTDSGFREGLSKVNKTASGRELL
Chain of UniProt Q96SY0 (Q96SY0 whole entry, looked up): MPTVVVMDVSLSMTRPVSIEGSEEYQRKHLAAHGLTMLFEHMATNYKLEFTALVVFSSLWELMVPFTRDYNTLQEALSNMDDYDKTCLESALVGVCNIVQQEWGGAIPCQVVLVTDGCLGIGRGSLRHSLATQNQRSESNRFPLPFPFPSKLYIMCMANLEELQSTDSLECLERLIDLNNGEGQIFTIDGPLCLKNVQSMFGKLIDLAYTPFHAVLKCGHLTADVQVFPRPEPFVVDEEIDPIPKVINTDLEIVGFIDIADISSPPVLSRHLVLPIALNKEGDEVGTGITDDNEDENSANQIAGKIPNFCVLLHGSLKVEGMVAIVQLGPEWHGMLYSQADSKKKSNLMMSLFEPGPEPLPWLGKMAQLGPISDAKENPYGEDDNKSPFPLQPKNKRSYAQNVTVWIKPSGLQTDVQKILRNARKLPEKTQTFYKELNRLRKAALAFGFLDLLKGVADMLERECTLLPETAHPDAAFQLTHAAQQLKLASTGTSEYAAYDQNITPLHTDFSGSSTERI
Chain of UniProt Q5T447 (Q5T447 whole entry, looked up): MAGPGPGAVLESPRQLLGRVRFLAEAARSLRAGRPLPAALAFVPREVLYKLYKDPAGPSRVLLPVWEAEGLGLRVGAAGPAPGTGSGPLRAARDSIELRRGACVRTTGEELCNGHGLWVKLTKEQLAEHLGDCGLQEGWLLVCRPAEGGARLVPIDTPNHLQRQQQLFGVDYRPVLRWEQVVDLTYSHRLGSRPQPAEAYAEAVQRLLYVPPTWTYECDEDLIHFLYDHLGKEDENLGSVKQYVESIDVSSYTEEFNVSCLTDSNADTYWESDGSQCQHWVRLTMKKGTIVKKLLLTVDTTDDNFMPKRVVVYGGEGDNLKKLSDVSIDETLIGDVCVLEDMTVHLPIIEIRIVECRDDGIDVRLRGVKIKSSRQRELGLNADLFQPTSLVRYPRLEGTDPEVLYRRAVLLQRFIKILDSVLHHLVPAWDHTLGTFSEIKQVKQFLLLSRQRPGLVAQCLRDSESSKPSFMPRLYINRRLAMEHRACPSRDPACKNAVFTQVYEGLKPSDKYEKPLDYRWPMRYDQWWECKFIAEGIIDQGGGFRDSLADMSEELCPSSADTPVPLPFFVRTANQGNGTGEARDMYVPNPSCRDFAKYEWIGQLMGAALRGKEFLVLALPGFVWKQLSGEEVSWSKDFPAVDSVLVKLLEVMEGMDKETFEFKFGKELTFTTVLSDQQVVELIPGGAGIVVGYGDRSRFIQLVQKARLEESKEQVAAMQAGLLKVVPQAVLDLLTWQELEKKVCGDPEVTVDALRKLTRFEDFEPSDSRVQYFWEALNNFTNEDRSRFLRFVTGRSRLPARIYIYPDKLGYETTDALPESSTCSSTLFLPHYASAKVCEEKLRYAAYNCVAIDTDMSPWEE
Chain of UniProt Q9NSE4 (Q9NSE4 whole entry, looked up): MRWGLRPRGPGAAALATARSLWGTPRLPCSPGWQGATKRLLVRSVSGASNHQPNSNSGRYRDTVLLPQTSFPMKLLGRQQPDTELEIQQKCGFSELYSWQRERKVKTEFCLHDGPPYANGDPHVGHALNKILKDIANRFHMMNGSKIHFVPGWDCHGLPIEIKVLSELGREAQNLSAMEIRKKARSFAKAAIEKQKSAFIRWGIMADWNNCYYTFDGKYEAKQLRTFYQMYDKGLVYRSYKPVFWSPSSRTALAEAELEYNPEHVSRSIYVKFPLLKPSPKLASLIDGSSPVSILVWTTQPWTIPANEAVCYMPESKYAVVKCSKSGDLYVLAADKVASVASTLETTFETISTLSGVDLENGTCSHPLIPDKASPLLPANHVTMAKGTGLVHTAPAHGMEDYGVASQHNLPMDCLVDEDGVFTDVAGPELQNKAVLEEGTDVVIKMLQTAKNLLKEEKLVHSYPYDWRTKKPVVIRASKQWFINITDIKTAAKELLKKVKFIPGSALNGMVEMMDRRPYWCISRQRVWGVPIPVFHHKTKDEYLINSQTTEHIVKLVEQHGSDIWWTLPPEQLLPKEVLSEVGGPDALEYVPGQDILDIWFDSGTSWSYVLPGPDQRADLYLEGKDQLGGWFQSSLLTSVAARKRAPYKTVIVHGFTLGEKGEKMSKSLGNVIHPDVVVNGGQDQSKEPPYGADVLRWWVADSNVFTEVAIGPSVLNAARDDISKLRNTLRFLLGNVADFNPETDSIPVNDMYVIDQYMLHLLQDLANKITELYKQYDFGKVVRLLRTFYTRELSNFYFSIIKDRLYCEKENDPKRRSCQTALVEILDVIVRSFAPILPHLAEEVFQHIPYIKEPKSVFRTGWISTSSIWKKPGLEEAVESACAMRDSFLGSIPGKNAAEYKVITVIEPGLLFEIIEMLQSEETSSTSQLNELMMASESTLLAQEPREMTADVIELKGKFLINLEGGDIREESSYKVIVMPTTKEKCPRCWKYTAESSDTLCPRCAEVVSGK
Chain of UniProt Q14103 (Q14103 whole entry, looked up): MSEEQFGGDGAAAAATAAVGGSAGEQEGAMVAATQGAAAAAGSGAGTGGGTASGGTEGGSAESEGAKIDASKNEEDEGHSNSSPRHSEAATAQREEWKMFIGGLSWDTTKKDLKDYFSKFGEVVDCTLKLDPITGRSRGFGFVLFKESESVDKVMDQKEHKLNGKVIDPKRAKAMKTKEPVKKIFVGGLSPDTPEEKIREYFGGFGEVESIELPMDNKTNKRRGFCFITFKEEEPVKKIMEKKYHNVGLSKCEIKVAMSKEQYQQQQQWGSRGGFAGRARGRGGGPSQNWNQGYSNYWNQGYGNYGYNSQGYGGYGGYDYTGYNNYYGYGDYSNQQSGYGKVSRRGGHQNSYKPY

Row | Target | log2 fold change (lapatinib) | log2 fold change (pictilisib) | log2 fold change (crizotinib) | log2 fold change [1] | log2 fold change (duvelisib) | log2 fold change (gandotinib) | log2 fold change (tozasertib) | log2 fold change (doramapimod) | log2 fold change (bafetinib) | log2 fold change [2]
1 | HMGN4 (UniProt O00479) | 0.038 | -0.044 | 0.047 | 1.19 (active) | -0.074 | -0.421 | 0.078 | -0.163 | 0.6 | -0.551
2 | HSPA14 (UniProt Q0VDF9) | -0.016 | 0.023 | -0.02 | -0.038 | 0.007 | -0.039 | 0.018 | 0.003 | -0.026 | 0.037
3 | IRAK4 (UniProt Q9NWZ3) | -0.021 | -0.018 | 0.175 | 0.012 | 0.026 | -0.082 | 0 | 0.011 | -0.013 | 0.012
4 | IGF2BP2 isoform 6 (UniProt Q9Y6M1) | 0.084 | – | – | – | – | – | – | – | – | –
5 | HNRNPL (UniProt P14866) | 0.005 | -0.02 | -0.042 | 0.018 | 0.03 | -0.081 | -0.011 | -0.018 | 0.004 | -0.016
6 | GPR108 (UniProt Q9NPR9) | 0.022 | 0.03 | -0.01 | -0.121 | -0.043 | 0.237 (active) | 0.024 | 0.04 | 0.044 | -0.043
7 | ILK (UniProt Q13418) | 0.01 | -0.005 | -0.038 | 0.01 | -0.036 | -0.015 | 0.005 | 0.004 | -0.002 | 0.007
8 | IMMT (UniProt Q16891) | -0.058 | 0.001 | -0.049 | -0.006 | -0.039 | -0.134 | 0.02 | 0.011 | -0.053 | 0.023
9 | HDAC3 (UniProt E7ESJ6) | -0.073 | – | – | – | – | – | – | – | – | –
10 | IGF2BP2 (UniProt Q9Y6M1) | -0.034 | -0.015 | 0.012 | -0.031 | 0 | 0.009 | -0.011 | 0.021 | -0.093 | 0.048
11 | HELQ (UniProt Q8TDG4) | 0.002 | -0.009 | -0.011 | -0.014 | 0.025 | 0.012 | -0.01 | 0.042 | -0.109 | -0.033
12 | GSTCD (UniProt Q8NEC7) | -0.006 | -0.015 | -0.037 | -0.058 | 0.09 | 0.036 | -0.037 | 0 | -0.053 | 0.01
13 | GTF2I (UniProt P78347) | -0.005 | -0.011 | -0.039 | -0.01 | 0.016 | -0.086 | -0.004 | 0.018 | -0.066 | 0.027
14 | KIAA0930 isoform 2 (UniProt Q6ICG6) | -0.068 | 0.016 | -0.067 | -0.121 | -0.037 | 0.055 | -0.015 | 0.055 | -0.051 | 0.191
15 | HMBOX1 isoform 5 (UniProt Q6NT76) | 0.254 (active) | -0.097 | 0.023 | 0 | 0.021 | 0.052 | 0.035 | -0.013 | 0.112 | 0.129
16 | IARS2 (UniProt Q9NSE4) | -0.023 | -0.013 | -0.01 | 0.19 | -0.007 | -0.057 | 0.02 | 0.011 | -0.002 | -0.049

Row | Target | log2 fold change (lapatinib) | log2 fold change (pictilisib) | log2 fold change (crizotinib) | log2 fold change [1] | log2 fold change (duvelisib) | log2 fold change (gandotinib) | log2 fold change (tozasertib) | log2 fold change (doramapimod) | log2 fold change (bafetinib) | log2 fold change [2]
17 | INPPL1 (UniProt O15357) | 0.023 | 0.006 | -0.047 | -0.05 | -0.004 | -0.065 | 0.029 | 0.01 | -0.05 | 0.03
18 | H4C1 (UniProt P62805) | -0.043 | -0.069 | 0.032 | 0.003 | -0.16 | 0 | -0.027 | 0.006 | 0.059 | -0.044
19 | INTS3 (UniProt Q68E01) | -0.05 | -0.005 | -0.016 | 0.02 | -0.005 | -0.104 | 0.018 | 0.106 | -0.07 | -0.052
20 | INTS7 (UniProt Q9NVH2) | 0.01 | -0.032 | -0.07 | -0.096 | 0.01 | -0.077 | -0.01 | 0.4 | 0.141 | 0.012
21 | KARS1 (UniProt Q15046) | -0.002 | 0 | 0.003 | 0.036 | 0.004 | -0.082 | 0.025 | 0.007 | -0.025 | -0.026
22 | KDM1A (UniProt O60341) | -0.01 | -0.029 | -0.036 | -0.055 | -0.025 | -0.056 | -0.031 | 0.015 | -0.016 | 0.025
23 | GSE1 (UniProt Q14687) | 0.006 | -0.032 | -0.014 | -0.073 | -0.015 | 0.011 | 0.008 | -0.019 | -0.006 | 0.051
24 | INTS14 (UniProt Q96SY0) | 0 | 0.016 | 0.005 | 0.038 | 0.012 | -0.035 | -0.011 | -0.012 | 0.009 | -0.027
25 | GOLPH3L (UniProt Q9H4A5) | 0.019 | -0.048 | -0.106 | -0.028 | -0.027 | -0.05 | -0.071 | -0.009 | -0.146 | 0.029
26 | HADH isoform 2 (UniProt Q16836) | -0.011 | 0.04 | 0.031 | 0.057 | -0.044 | -0.05 | 0.053 | -0.055 | 0.045 | -0.055
27 | HAUS8 (UniProt Q9BT25) | -0.022 | -0.02 | -0.055 | 0.057 | -0.075 | 0.045 | 0.027 | -0.007 | -0.037 | 0.027
28 | HLTF (UniProt Q14527) | 0.045 | 0.061 | -0.019 | -0.063 | -0.05 | -0.021 | 0.004 | -0.007 | -0.087 | 0.035
29 | HECTD3 (UniProt Q5T447) | -0.047 | -0.098 | -0.034 | -0.001 | -0.006 | -0.013 | 0.018 | 0.056 | -0.13 | -0.004
30 | HNRNPD isoform 3 (UniProt Q14103) | -0.062 | 0.126 | -0.07 | -0.08 | 0.043 | 0.094 | -0.078 | 0.045 | 0.166 | 0.033
31 | GNB4 (UniProt Q9HAV0) | 0.031 | -0.031 | 0.106 | -0.058 | 0.015 | 0.094 | -0.028 | 0.171 | -0.033 | 0.074
